# About 79,000 compounds went through this panel and 15% of them were active in at least one assay; those are over-represented in the sample as a whole. Active and inactive are the calls of the source. Cut-off read from the data, not from the text of the source: active = growth inhibition above about 70%; inactive = the rest.
# Test: NCI Yeast Anticancer Drug Screen. Data for the mlh1 rad18 strain (AID 175)
# Settings: S. cerevisiae mlh1 rad18 strain growth inhibition; at 50.0 µM; active compounds read high
# Procedure, shortened: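 Genetically defined yeast (DNA repair-deficient) exposed to compounds; growth inhibition determined relative to vehicle.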
row,SMILES,growth inhibition
1,CC(CN(C)C)C(=O)/C=C/c1ccc(Cl)c(Cl)c1 (centres undefined),99.2% (active)
2,CCCCCCNCCCNc1c2cc(OC)ccc2nc2cccc([N+](=O)[O-])c12,97.2% (active)
3,C/C(=N/NC(=S)Nc1ccccc1C)c1ccccn1,86.5% (active)
4,O=C1/C(=C/c2ccc(Cl)c(Cl)c2)CNC/C1=C\c1ccc(Cl)c(Cl)c1,90.3% (active)
5,CC(C)OP(=O)(OC(C)C)C(=NCCO)NNc1ccc([N+](=O)[O-])cc1,72.9% (active)
6,N#CCC(=O)N/N=C(\c1ccccc1)C(c1ccccc1)C1(O)C(=O)Nc2c(Cl)ccc(Cl)c21 (centres undefined),69.2% (inactive)
7,CC(C)(CN1CCCCC1)C(=O)CC(SCCS(=O)(=O)O)c1ccccc1 (centres undefined),5.05% (inactive)
8,COC1=CCC23C(=O)C=CC(=O)C2(C1)C(=O)c1ccccc1C3=O (centres undefined),68.2% (inactive)
9,CCCCN(CCCC)c1ccc(N=Nc2ccc(S(=O)(=O)O)cc2)cc1,88.2% (active)
10,c1ccc2nc3c(nc2c1)sc1ccccc13,61.9% (inactive)
11,O=C1c2ccccc2-c2ccc(N=Cc3ccccc3)cc21,56.5% (inactive)
12,CNC(=S)N/N=C(/C)CCC/C(C)=N/NC(=S)NC,62.4% (inactive)
13,Nc1ccc(/C=C/c2ccc3cccnc3c2)cc1,32.8% (inactive)
14,COc1ccc2c3c1OC(C)C31CC(=O)CCC1CC2 (centres undefined),-0.75% (inactive)
15,CCOC(=O)Nc1ccc(C)c(NC(=O)OCC)c1,8.35% (inactive)
16,CCN(CC)CCNc1ccc2nc(C)n3c4ccc(OC)cc4c(=O)c1c23,77.4% (active)
17,C[N+](C)([O-])CCCNc1c2ccccc2nc2cccc([N+](=O)[O-])c12,78.5% (active)

row,SMILES,growth inhibition
1,O=C(c1cc(=O)c2ccc(O)cc2o1)c1ccc(Cl)cc1Cl,85.5% (active)
2,CCCNC(=O)OCc1c(COC(=O)NCCC)c(-c2ccc(Cl)c(Cl)c2)n2c1CCC2,56.4% (inactive)
3,O=C(Cc1ccccc1)NN1C(=O)C(Cl)C1c1cc(Br)cc(Br)c1O (centres undefined),97.2% (active)
4,CCOC(=O)C(Cc1c2ccccc2cc2ccccc12)(NC(C)=O)C(=O)OCC,86.9% (active)
5,O=[N+]([O-])/C=C/c1cc2ccc3ccccc3c2[nH]1,98% (active)
6,Fc1ccc(Nc2ccc3ccccc3c2)cc1,93.5% (active)
7,O=S1(=O)CCC2=CC(C(F)(F)F)=CC(C(F)(F)F)=CN21,97.2% (active)
8,O=C(Cc1ccccc1)NNc1nc(NNC(=O)c2ccncc2)nc(Nc2ccc([N+](=O)[O-])cc2)n1,86.2% (active)
9,CCCCS/C(=C(/C#N)C(N)=O)c1cc2c([nH]1)CCCC2,-32.3% (inactive)
10,O=C(O)c1ccccc1C(=O)OC1CCc2ccccc2C1 (centres undefined),22.7% (inactive)
11,NC(=S)N/N=C1\c2ccccc2CCC1CCC1(O)CCc2ccccc2C1=O (centres undefined),93.3% (active)
12,Cc1cccc2c(Cl)c3cccc(C)c3nc12,10.1% (inactive)
13,CC(C)OC(=O)NNc1c(Cl)cc(Cl)cc1Cl,24.9% (inactive)
14,Nc1ccc2c(c1)C(=O)c1c(F)cccc1-2,84.5% (active)
15,N#CSCC1COc2ccccc2O1 (centres undefined),88.2% (active)
16,Cc1ccc(S(=O)(=O)NC(=O)C2C(=O)CC3(CCCCC3)CC2=O)cc1,-61.4% (inactive)
17,CC1=NN(C(=O)c2ccccc2O)C(=O)/C1=C/c1ccco1,82.5% (active)
